From PubChem BioAssay (NCATS)
Results filed as inconclusive are left out. Calls of active or inactive are those of the source. Calls come from the whole dose curve; as a rule, active = well fitted curve in the direction sought with a large enough effect; inconclusive = small, poorly fitted or top-dose-only effect, or another doubt; inactive = no such curve, though single readings can be large or run the other way.

assay: Cytotoxicity counterscreen for NFkB agonists and antagonists (AID 624476); conditions: NFkB reporter cell line viability counterscreen; series mostly up to 46.1 µM; activity change, negative = cytotoxicity: at the top concentration;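 note: cells exposed to compound for 48 hours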
% is set by controls: 0 for no effect and ±100 for the full control effect; potency is the fitted concentration of half-maximal effect.

SMILES	activity change, negative = cytotoxicity	Potency
CCC(=O)N[C@H]1CC[C@H](C(=O)N(C)c2ccc(-c3nc4ccccc4o3)cc2)C1	-20.6% (inactive)	
COc1ccccc1[C@H](c1cccc2ccccc12)[C@@](C)(C#N)C(=O)N1CCC(c2cccc(C(F)(F)F)c2)CC1	0.285% (inactive)	
O=C(C1CC1)N1CC[C@@H](Cn2c(-c3ccc(-c4ccc5occc5c4)cc3)nc3cnccc32)C1	-24.1% (inactive)	
O=C1CCCC2=C1C(c1[nH]ncc1Cl)N=C(Nc1nc3ccccc3o1)N2 (configuration not stated)	-6.4% (inactive)	
COc1ccc(-c2c(-c3ccc(O)cc3O)n[nH]c2C)cc1	-8.54% (inactive)	
O=c1[nH]c(-c2ccc(C(F)(F)F)cc2)nc2c1CSCC2	-0.0249% (inactive)	
CCN(CCCO)CCCOc1ccc2c(Nc3cc(CC(=O)Nc4cccc(F)c4)[nH]n3)ncnc2c1	-7.22% (inactive)	
COc1ccccc1-c1cccc(-c2c(O)c3cc(C#N)c(Cl)cc3[nH]c2=O)c1	-20.2% (inactive)	
COc1c(Cl)cc2c([nH]c3cnccc32)c1NC(=O)c1cccnc1C	2.84% (inactive)	
CO[C@@H]1[C@H](N(C)C(=O)c2ccccc2)C[C@H]2O[C@]1(C)n1c3ccccc3c3c4c(c5c6ccccc6n2c5c31)C(=O)NC4	-16.3% (inactive)	
OCCn1cc(-c2cnc3nnn(Cc4ccc5ncccc5c4)c3n2)cn1	7.71% (inactive)	
CC1(C)CNc2cc(NC(=O)c3cccnc3NCc3ccncc3)ccc21	-62% (inactive)	
COc1nc(-c2ccc3c(c2)OCO3)n(-c2ccc(NC(=O)CSc3ccccc3)cc2)n1	-9.01% (inactive)	
CNC(=O)c1ccc(C)c(-n2c(C)cc(OCc3ccc(F)cc3F)c(Br)c2=O)c1	-4.47% (inactive)	
CCc1cncnc1N1CCN(Cc2nc3ccc(C(F)(F)F)cc3[nH]2)CC1	-24.9% (inactive)	
COc1ccc(-c2ccc3c(N4CCOCC4)nc(N4C[C@@H](C)O[C@@H](C)C4)nc3n2)cc1CO	-87.3% (inactive)	

SMILES	activity change, negative = cytotoxicity	Potency
CC1(C)SCCN(S(=O)(=O)c2ccc(OCC#CCO)cc2)[C@@H]1C(=O)NO	-2.88% (inactive)	
Cc1cc(Nc2nc(N[C@@H](C)c3ncc(F)cn3)ncc2Cl)n[nH]1	0.844% (inactive)	
Cc1ccc(-n2nc(C(C)(C)C)cc2NC(=O)Nc2ccc(OCCN3CCOCC3)c3ccccc23)cc1	-2.33% (inactive)	
CC(=O)NC(C)c1ccc(Oc2ccc(OC(C)C)cc2)cc1 (configuration not stated)	-14.7% (inactive)	
CCOC(=O)N[C@@H]1CC[C@@H]2[C@@H](C1)C[C@H]1C(=O)O[C@H](C)[C@H]1[C@@H]2C=Cc1ccc(-c2cccc(F)c2)cn1	-17.5% (inactive)	
Cc1ccc2c(c1)C(=O)[C@@]1(O)CCN(c3ccccc3)C1=N2	6.34% (inactive)	
N#CC[C@H](C1CCCC1)n1cc(-c2ncnc3[nH]ccc23)cn1	0.6% (inactive)	
CN[C@@H](C)C(=O)N[C@H]1CCCC[C@H]2CC[C@@H](C(=O)N[C@@H](c3ccccc3)c3cn(CCCCc4ccc(CCCCn5cc([C@@H](NC(=O)[C@@H]6CC[C@@H]7CCCC[C@H](NC(=O)[C@H](C)NC)C(=O)N76)c6ccccc6)nn5)cc4)nn3)N2C1=O	-1.13% (inactive)	
S=C(NCc1ccc2c(c1)OCO2)N1CCN(c2ncnc3c2oc2ccccc23)CC1	-70.1% (inactive)	
Oc1cccc(-c2nc(N3CCOCC3)c3oc4ncccc4c3n2)c1		83.3 nM (active)
COc1ccc(CC2=NN3C([C@@H](CCc4ccccc4)[C@@H](C)O)=NC(C)C3C(=O)N2)cc1OC (some centres not stated)	-3.71% (inactive)	
CS(=O)(=O)Oc1ccc2c(NC(N)=O)c(C(=O)c3ccc(Cl)cc3Cl)oc2c1	-15.7% (inactive)	
Fc1ccc(Cl)cc1-c1nc(Nc2ccncc2)c2nccnc2n1	-33.6% (inactive)	
CCCS(=O)(=O)Nc1ccc(F)c(C(=O)c2c[nH]c3ncc(Cl)cc23)c1F	-23.1% (inactive)	
COc1cccc2cc(-c3nc(C4CCC(C(=O)O)CC4)n4ncnc(N)c34)[nH]c12 (configuration not stated)	-46.6% (inactive)	
O=C(c1cc(Cc2n[nH]c(=O)c3ccccc23)ccc1F)N1CCN(C(=O)C2CC2)CC1	-1.84% (inactive)	
